# Assay results published in PubChem BioAssay AID1159580 (chemical genetic matrix, 2015).
# Among all 5,500 compounds or so, about 2,000 (36%) were called active. About 18% were inconclusive and are not listed. The list shows a part of the results. Values without a mark were called inactive. Rule as the data show it: active = normalized growth mostly below about 0.91 (no sharp cut-off); inconclusive = no clear call, values can overlap the other calls; inactive = mostly above about 0.92.
# Assay: chemical genetic growth profiling, strain panel (AID 1159580);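 also: tested at 20 µM; growth read once vehicle control cultures reached saturation at 30 °C; 1 = growth at the plate median or of vehicle wells; lower values mean less growth of the strain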
# Conditions: growth OD
smiles,measurement,setting,value
CC1=C2CCC3C(CC[C@]4(C)C(=O)CCC34)[C@@]2(C)CCC1=O (some centres not stated),normalized growth,"S. cerevisiae deletion strains, locus YJR075W, strain HOC1, active compounds read low",0.968
same,normalized growth,"S. cerevisiae deletion strains, locus YKL009W, strain mrt4, active compounds read low",0.948
same,normalized growth,"S. cerevisiae deletion strains, locus YKL068W, active compounds read low",0.985
same,normalized growth,"S. cerevisiae deletion strains, locus YKL085W, strain MDH1 (second series), active compounds read low",0.983
same,normalized growth,"S. cerevisiae deletion strains, locus YKL085W, strain MDH1, active compounds read low",0.983
same,normalized growth,"S. cerevisiae deletion strains, locus YKL160W, strain elf1, active compounds read low",0.936
same,normalized growth,"S. cerevisiae deletion strains, locus YKL190W, strain CNB1, active compounds read low",0.98
same,normalized growth,"S. cerevisiae deletion strains, locus YKR001C, strain vps1, active compounds read low",0.9
same,normalized growth,"S. cerevisiae deletion strains, locus YKR026C, strain gcn3, active compounds read low",0.998
same,normalized growth,"S. cerevisiae deletion strains, locus YKR091W, strain srl3, active compounds read low",0.985
same,normalized growth,"S. cerevisiae deletion strains, locus YLL001W, strain dnm1, active compounds read low",0.937
same,normalized growth,"S. cerevisiae deletion strains, locus YLL026W, active compounds read low",0.994
same,normalized growth,"S. cerevisiae deletion strains, locus YLL041C, strain sdh2, active compounds read low",0.984
same,normalized growth,"S. cerevisiae deletion strains, locus YLR027C, strain aat2, active compounds read low",0.948
same,normalized growth,"S. cerevisiae deletion strains, locus YLR039C, strain RIC1, active compounds read low",0.587 (active)
same,normalized growth,"S. cerevisiae deletion strains, locus YLR058C, strain SHM2, active compounds read low",0.976
same,normalized growth,"S. cerevisiae deletion strains, locus YLR102C, strain apc9, active compounds read low",0.977
same,normalized growth,"S. cerevisiae deletion strains, locus YLR113W, strain HOG1, active compounds read low",0.974
same,normalized growth,"S. cerevisiae deletion strains, locus YLR221C, strain rsa3, active compounds read low",0.994
same,normalized growth,"S. cerevisiae deletion strains, locus YLR258W, strain gsy2, active compounds read low",0.959
same,normalized growth,"S. cerevisiae deletion strains, locus YLR262C, strain YPT6 (second series), active compounds read low",0.655 (active)
same,normalized growth,"S. cerevisiae deletion strains, locus YLR262C, strain YPT6, active compounds read low",0.613
same,normalized growth,"S. cerevisiae deletion strains, locus YLR268W, strain sec22, active compounds read low",1.02
same,normalized growth,"S. cerevisiae deletion strains, locus YLR320W, strain mms22, active compounds read low",0.94
same,normalized growth,"S. cerevisiae deletion strains, locus YLR330W, strain CHS5, active compounds read low",0.982
same,normalized growth,"S. cerevisiae deletion strains, locus YLR342W, strain FKS1 (second series), active compounds read low",0.811
same,normalized growth,"S. cerevisiae deletion strains, locus YLR342W, strain FKS1, active compounds read low",0.951
same,normalized growth,"S. cerevisiae deletion strains, locus YLR357W, strain rsc2, active compounds read low",1.01
same,normalized growth,"S. cerevisiae deletion strains, locus YLR370C, strain arc18, active compounds read low",0.986
same,normalized growth,"S. cerevisiae deletion strains, locus YLR371W, strain rom2, active compounds read low",0.983
same,normalized growth,"S. cerevisiae deletion strains, locus YLR384C, strain iki3, active compounds read low",0.983
same,normalized growth,"S. cerevisiae deletion strains, locus YLR418C, strain cdc73, active compounds read low",0.771 (active)
same,normalized growth,"S. cerevisiae deletion strains, locus YML016C, strain PPZ1, active compounds read low",0.965
same,normalized growth,"S. cerevisiae deletion strains, locus YML032C, strain rad52, active compounds read low",0.966
same,normalized growth,"S. cerevisiae deletion strains, locus YML120C, strain ndi1, active compounds read low",0.955
same,normalized growth,"S. cerevisiae deletion strains, locus YML124C, strain tub3, active compounds read low",0.969
same,normalized growth,"S. cerevisiae deletion strains, locus YMR058W, strain fet3, active compounds read low",0.976
same,normalized growth,"S. cerevisiae deletion strains, locus YMR078C, strain ctf18, active compounds read low",0.953
same,normalized growth,"S. cerevisiae deletion strains, locus YMR125W, strain sto1, active compounds read low",0.993
same,normalized growth,"S. cerevisiae deletion strains, locus YMR129W, active compounds read low",0.993
same,normalized growth,"S. cerevisiae deletion strains, locus YMR205C, strain PFK2, active compounds read low",0.9
same,normalized growth,"S. cerevisiae deletion strains, locus YMR223W, strain ubp8, active compounds read low",0.9 (active)
same,normalized growth,"S. cerevisiae deletion strains, locus YMR231W, strain pep5, active compounds read low",0.976
same,normalized growth,"S. cerevisiae deletion strains, locus YMR263W, strain SAP30, active compounds read low",0.971
same,normalized growth,"S. cerevisiae deletion strains, locus YMR307W, strain GAS1, active compounds read low",0.759
same,normalized growth,"S. cerevisiae deletion strains, locus YNL067W, strain RPL9B, active compounds read low",0.987
same,normalized growth,"S. cerevisiae deletion strains, locus YNL071W, strain lat1, active compounds read low",0.863 (active)
same,normalized growth,"S. cerevisiae deletion strains, locus YNL128W, strain TEP1, active compounds read low",0.99
same,normalized growth,"S. cerevisiae deletion strains, locus YNL153C, strain GIM3, active compounds read low",0.99
same,normalized growth,"S. cerevisiae deletion strains, locus YNL183C, strain NPR1, active compounds read low",0.839
same,normalized growth,"S. cerevisiae deletion strains, locus YNL209W, strain ssb2, active compounds read low",0.962
same,normalized growth,"S. cerevisiae deletion strains, locus YNL233W, strain BNI4, active compounds read low",0.962
same,normalized growth,"S. cerevisiae deletion strains, locus YNL248C, strain rpa49, active compounds read low",1.01
same,normalized growth,"S. cerevisiae deletion strains, locus YNL250W, strain rad50, active compounds read low",0.951
same,normalized growth,"S. cerevisiae deletion strains, locus YNL271C, strain bni1, active compounds read low",0.957
same,normalized growth,"S. cerevisiae deletion strains, locus YNL298W, strain CLA4, active compounds read low",0.929
same,normalized growth,"S. cerevisiae deletion strains, locus YNL307C, strain MCK1, active compounds read low",0.695 (active)
same,normalized growth,"S. cerevisiae deletion strains, locus YNL322C, strain KRE1 (second series), active compounds read low",0.986
same,normalized growth,"S. cerevisiae deletion strains, locus YNL322C, strain KRE1, active compounds read low",0.983
same,normalized growth,"S. cerevisiae deletion strains, locus YNR049C, strain mso1, active compounds read low",0.997
same,normalized growth,"S. cerevisiae deletion strains, locus YNR052C, strain pop2, active compounds read low",0.89 (active)
same,normalized growth,"S. cerevisiae deletion strains, locus YOL006C, strain TOP1, active compounds read low",0.729
same,normalized growth,"S. cerevisiae deletion strains, locus YOL012C, strain htz1",1.08
same,normalized growth,"S. cerevisiae deletion strains, locus YOL147C, strain pex11, active compounds read low",0.959
same,normalized growth,"S. cerevisiae deletion strains, locus YOR001W, strain rrp6, active compounds read low",1.01
same,normalized growth,"S. cerevisiae deletion strains, locus YOR061W, strain CKA2, active compounds read low",0.979
same,normalized growth,"S. cerevisiae deletion strains, locus YOR069W, strain VPS5, active compounds read low",0.973
same,normalized growth,"S. cerevisiae deletion strains, locus YOR070C, strain gyp1, active compounds read low",0.959
same,normalized growth,"S. cerevisiae deletion strains, locus YOR080W, strain dia2, active compounds read low",0.995
same,normalized growth,"S. cerevisiae deletion strains, locus YOR083W, strain WHI5, active compounds read low",0.915
same,normalized growth,"S. cerevisiae deletion strains, locus YOR106W, strain vam3, active compounds read low",0.944
same,normalized growth,"S. cerevisiae deletion strains, locus YOR136W, strain idh2, active compounds read low",0.961
same,normalized growth,"S. cerevisiae deletion strains, locus YOR144C, strain elg1, active compounds read low",0.958
same,normalized growth,"S. cerevisiae deletion strains, locus YOR184W, strain ser1, active compounds read low",0.719 (active)
same,normalized growth,"S. cerevisiae deletion strains, locus YOR231W, strain MKK1, active compounds read low",0.955
same,normalized growth,"S. cerevisiae deletion strains, locus YOR265W, strain rbl2, active compounds read low",0.985
same,normalized growth,"S. cerevisiae deletion strains, locus YOR270C, strain vph1, active compounds read low",0.844
same,normalized growth,"S. cerevisiae deletion strains, locus YOR290C, strain snf2, active compounds read low",0.898
same,normalized growth,"S. cerevisiae deletion strains, locus YOR316C, strain cot1, active compounds read low",0.98
same,normalized growth,"S. cerevisiae deletion strains, locus YPL051W, strain arl3, active compounds read low",0.921
same,normalized growth,"S. cerevisiae deletion strains, locus YPL055C, strain LGE1, active compounds read low",0.871
same,normalized growth,"S. cerevisiae deletion strains, locus YPL078C, strain atp4, active compounds read low",0.887 (active)
same,normalized growth,"S. cerevisiae deletion strains, locus YPL106C, strain sse1, active compounds read low",1
same,normalized growth,"S. cerevisiae deletion strains, locus YPL240C, strain hsp82, active compounds read low",0.987
same,normalized growth,"S. cerevisiae deletion strains, locus YPL241C, strain CIN2, active compounds read low",0.986
same,normalized growth,"S. cerevisiae deletion strains, locus YPL256C, strain CLN2, active compounds read low",0.927
same,normalized growth,"S. cerevisiae deletion strains, locus YPR119W, strain clb2, active compounds read low",0.979
same,normalized growth,"S. cerevisiae deletion strains, locus YPR141C, strain kar3, active compounds read low",0.951
same,normalized growth,"S. cerevisiae deletion strains, locus YPR163C, strain tif3, active compounds read low",0.927
same,normalized growth,"S. cerevisiae deletion strains, locus YPR167C, strain met16, active compounds read low",0.972
same,normalized growth,"S. cerevisiae deletion strains, strain wtn01, active compounds read low",0.964
same,normalized growth,"S. cerevisiae strains, strain wild type, active compounds read low",0.942
